PubChem BioAssay AID1159580 (chemical genetic matrix, 2015)
Several values for one entry are separate records, joined by “and”; a condition that tells them apart may be missing. Equal values may be shown once. About 2,000 (36%) of roughly 5,500 compounds were called active. About 18% were inconclusive and are not listed. Cut-off read from the data, not from the text of the source: active = normalized growth mostly below about 0.91 (no sharp cut-off); inconclusive = no clear call, values can overlap the other calls; inactive = mostly above about 0.92. Some of the results follow.

Experiment: chemical genetic growth profiling, strain panel (AID 1159580);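 note: tested at 20 µM; growth read once vehicle control cultures reached saturation at 30 °C; 1 = growth at the plate median or of vehicle wells; lower values mean less growth of the strain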
Details: S. cerevisiae deletion strains, growth OD
[1] = locus YGR229C, strain SMI1, active compounds read low
[2] = locus YMR307W, strain GAS1, active compounds read low
[3] = locus YPL055C, strain LGE1, active compounds read low

Measured: normalized growth

Cn1cc[nH]c1=S
inactive: locus YAL021C, strain ccr4, active compounds read low 0.981 | locus YAL026C, strain drs2, active compounds read low 0.99 | locus YAL030W, strain snc1, active compounds read low 0.99 | locus YBL061C, strain skt5, active compounds read low 0.99 | locus YBR009C, strain hhf1, active compounds read low 1.03 | locus YBR021W, strain FUR4, active compounds read low 0.991 | locus YBR023C, strain chs3, active compounds read low 0.98 | locus YBR171W, strain sec66, active compounds read low 0.99 | locus YBR229C, strain ROT2, active compounds read low 1.01 | locus YBR231C, strain swc5, active compounds read low 1 | locus YBR279W, strain paf1, active compounds read low 0.974 | locus YCL011C, strain gbp2, active compounds read low 0.967 | locus YCL016C, strain dcc1, active compounds read low 0.963 | locus YCL029C, strain bik1, active compounds read low 0.976 | locus YCL069W, strain vba3, active compounds read low 0.999 | locus YCR088W, strain abp1, active compounds read low 0.991 | locus YDL005C, strain med2, active compounds read low 0.963 | locus YDL035C, strain GPR1, active compounds read low 1.01 | locus YDL040C, strain nat1, active compounds read low 0.989 | locus YDL074C, strain BRE1, active compounds read low 1.02 | locus YDL101C, strain DUN1, active compounds read low 0.996 | locus YDL185W, strain tfp1, active compounds read low 0.935 | locus YDL192W, strain arf1, active compounds read low 0.971 | locus YDR001C, strain nth1, active compounds read low 0.989 | locus YDR069C, strain doa4, active compounds read low 1.01 | locus YDR101C, strain arx1, active compounds read low 1.02 | locus YDR137W, strain rgp1, active compounds read low 0.985 | locus YDR159W, strain sac3, active compounds read low 0.974 | locus YDR162C, strain NBP2, active compounds read low 1.01 | locus YDR195W, strain ref2 0.99 | locus YDR297W, strain sur2, active compounds read low 1.01 | locus YDR318W, strain mcm21, active compounds read low 0.968 | locus YDR334W, strain swr1, active compounds read low 0.973 | locus YDR335W, strain msn5, active compounds read low 1 | locus YDR388W, active compounds read low 0.991 | locus YDR392W, strain spt3, active compounds read low 0.887 | locus YDR502C, strain sam2, active compounds read low 0.993 | locus YEL003W, strain gim4, active compounds read low 1 | locus YEL037C, strain rad23, active compounds read low 0.98 | locus YEL061C, strain CIN8 (second series), active compounds read low 0.984 | locus YEL061C, strain CIN8, active compounds read low 0.985 | locus YER015W, strain faa2, active compounds read low 0.993 | locus YER016W, strain bim1, active compounds read low 0.978 | locus YER110C, active compounds read low 0.967 | locus YER111C, strain swi4, active compounds read low 0.967 | locus YER155C, strain BEM2 (second series), active compounds read low 0.976 | locus YER155C, strain BEM2, active compounds read low 1 | locus YER167W, strain BCK2, active compounds read low 1 | locus YFR010W, strain ubp6, active compounds read low 1.01 | locus YGL078C, strain dbp3, active compounds read low 0.956 | locus YGL086W, strain mad1, active compounds read low 1.01 | locus YGL167C, strain pmr1, active compounds read low 0.992 | locus YGL173C, strain kem1, active compounds read low 0.987 | locus YGL227W, strain vid30, active compounds read low 1.01 | locus YGL240W, strain doc1, active compounds read low 0.981 | locus YGL248W, strain PDE1, active compounds read low 1 | locus YGL253W, strain hxk2, active compounds read low 0.97 | locus YGR078C, strain PAC10, active compounds read low 1 | locus YGR135W, strain pre9, active compounds read low 0.938 | [1] 1.01 | locus YGR252W, strain gcn5, active compounds read low 0.958 | locus YHR013C, strain ard1, active compounds read low 0.949 | locus YHR027C, strain rpn1, active compounds read low 1 | locus YHR030C, strain SLT2, active compounds read low 0.997 and 1.04 | locus YHR079C, strain IRE1 (second series), active compounds read low 0.971 | locus YHR079C, strain IRE1, active compounds read low 1.04 | locus YHR094C, strain hxt1, active compounds read low 0.992 | locus YHR129C, strain ARP1, active compounds read low 1.01 | locus YHR142W, strain chs7, active compounds read low 0.981 | locus YHR200W, strain rpn10, active compounds read low 0.971 | locus YIL066C, strain RNR3, active compounds read low 1.01 | locus YIL073C, strain SPO22, active compounds read low 0.929 | locus YIL125W, strain kgd1, active compounds read low 0.986 | locus YIR030C, strain dcg1, active compounds read low 0.964 | locus YJL092W, strain hpr5, active compounds read low 1 | locus YJL095W, strain BCK1 (second series), active compounds read low 0.988 | locus YJL095W, strain BCK1, active compounds read low 0.991 and 1.03 | locus YJL115W, strain asf1, active compounds read low 0.988 | locus YJL129C, strain trk1, active compounds read low 0.963 | locus YJL134W, strain LCB3, active compounds read low 0.999 | locus YJL154C, strain vps35, active compounds read low 0.984 | locus YJL164C, strain tpk1, active compounds read low 1.02 | locus YJL166W, strain qcr8, active compounds read low 1.03 | locus YJL168C, strain set2, active compounds read low 0.984 | locus YJL187C, strain SWE1 (second series), active compounds read low 1 | locus YJR043C, strain POL32, active compounds read low 1.02 | locus YJR066W, strain TOR1, active compounds read low 0.991 | locus YJR075W, strain HOC1, active compounds read low 0.997 | locus YKL009W, strain mrt4, active compounds read low 0.966 | locus YKL068W, active compounds read low 0.987 | locus YKL085W, strain MDH1 (second series), active compounds read low 0.967 | locus YKL085W, strain MDH1, active compounds read low 0.967 | locus YKL160W, strain elf1, active compounds read low 0.952 | locus YKL190W, strain CNB1, active compounds read low 0.985 | locus YKR001C, strain vps1, active compounds read low 0.996 | locus YKR026C, strain gcn3, active compounds read low 0.985 | locus YKR091W, strain srl3, active compounds read low 0.983 | locus YLL001W, strain dnm1, active compounds read low 1 | locus YLL026W, active compounds read low 1 | locus YLL041C, strain sdh2, active compounds read low 1.01 | locus YLR027C, strain aat2, active compounds read low 0.991 | locus YLR039C, strain RIC1, active compounds read low 0.879 | locus YLR058C, strain SHM2, active compounds read low 1 | locus YLR102C, strain apc9, active compounds read low 0.972 | locus YLR113W, strain HOG1, active compounds read low 1.03 | locus YLR221C, strain rsa3, active compounds read low 1.04 | locus YLR258W, strain gsy2, active compounds read low 0.979 | locus YLR262C, strain YPT6 (second series), active compounds read low 1.06 | locus YLR262C, strain YPT6, active compounds read low 0.995 | locus YLR268W, strain sec22, active compounds read low 0.981 | locus YLR320W, strain mms22, active compounds read low 0.999 | locus YLR330W, strain CHS5, active compounds read low 0.995 | locus YLR342W, strain FKS1 (second series), active compounds read low 1.01 | locus YLR342W, strain FKS1, active compounds read low 0.97 | locus YLR357W, strain rsc2, active compounds read low 0.98 | locus YLR370C, strain arc18, active compounds read low 0.978 | locus YLR371W, strain rom2, active compounds read low 0.983 | locus YLR384C, strain iki3, active compounds read low 0.997 | locus YLR418C, strain cdc73, active compounds read low 0.965 | locus YML016C, strain PPZ1, active compounds read low 1.01 | locus YML032C, strain rad52, active compounds read low 0.994 | locus YML120C, strain ndi1, active compounds read low 1.01 | locus YML124C, strain tub3, active compounds read low 0.977 | locus YMR058W, strain fet3, active compounds read low 0.995 | locus YMR078C, strain ctf18, active compounds read low 0.96 | locus YMR125W, strain sto1, active compounds read low 0.973 | locus YMR129W, active compounds read low 1 | locus YMR205C, strain PFK2, active compounds read low 0.984 | locus YMR223W, strain ubp8, active compounds read low 0.952 | locus YMR231W, strain pep5, active compounds read low 0.981 | [2] 1.05 | locus YNL067W, strain RPL9B, active compounds read low 0.997 | locus YNL071W, strain lat1, active compounds read low 0.989 | locus YNL153C, strain GIM3, active compounds read low 1.01 | locus YNL183C, strain NPR1, active compounds read low 0.993 | locus YNL209W, strain ssb2, active compounds read low 0.979 | locus YNL233W, strain BNI4, active compounds read low 1 | locus YNL248C, strain rpa49, active compounds read low 0.965 | locus YNL250W, strain rad50, active compounds read low 0.964 | locus YNL271C, strain bni1, active compounds read low 0.97 | locus YNL298W, strain CLA4, active compounds read low 0.946 | locus YNL307C, strain MCK1, active compounds read low 0.982 | locus YNL322C, strain KRE1 (second series), active compounds read low 0.966 | locus YNR049C, strain mso1, active compounds read low 0.998 | locus YNR052C, strain pop2, active compounds read low 0.962 | locus YOL006C, strain TOP1, active compounds read low 0.987 | locus YOL012C, strain htz1 0.891 | locus YOL147C, strain pex11, active compounds read low 0.973 | locus YOR001W, strain rrp6, active compounds read low 1.03 | locus YOR061W, strain CKA2, active compounds read low 1 | locus YOR069W, strain VPS5, active compounds read low 1.01 | locus YOR070C, strain gyp1, active compounds read low 0.994 | locus YOR080W, strain dia2, active compounds read low 1 | locus YOR083W, strain WHI5, active compounds read low 0.922 | locus YOR106W, strain vam3, active compounds read low 0.977 | locus YOR136W, strain idh2, active compounds read low 0.987 | locus YOR144C, strain elg1, active compounds read low 0.986 | locus YOR184W, strain ser1, active compounds read low 0.974 | locus YOR231W, strain MKK1, active compounds read low 1.04 | locus YOR265W, strain rbl2, active compounds read low 0.997 | locus YOR270C, strain vph1, active compounds read low 1.07 | locus YOR290C, strain snf2, active compounds read low 0.955 | locus YOR316C, strain cot1, active compounds read low 0.974 | locus YPL051W, strain arl3, active compounds read low 0.98 | [3] 0.999 | locus YPL078C, strain atp4, active compounds read low 1 | locus YPL106C, strain sse1, active compounds read low 0.965 | locus YPL240C, strain hsp82, active compounds read low 1.02 | locus YPL241C, strain CIN2, active compounds read low 1 | locus YPL256C, strain CLN2, active compounds read low 1.06 | locus YPR119W, strain clb2, active compounds read low 0.968 | locus YPR141C, strain kar3, active compounds read low 0.977 | locus YPR163C, strain tif3, active compounds read low 0.976 | locus YPR167C, strain met16, active compounds read low 0.983 | strain wtn01, active compounds read low 0.97

Oc1ccc(Cn2cc[nH]c2=S)cc1
active: locus YNL197C, strain WHI3, active compounds read low 0.477 | locus YOR083W, strain WHI5 (second series), active compounds read low 0.681
inactive: locus YAL040C, strain CLN3, active compounds read low 0.993 | locus YCL061C, strain MRC1 (second series), active compounds read low 1.01 | locus YDR363W, strain ESC2, active compounds read low 1 | locus YER002W, strain NOP16, active compounds read low 1.03 | [1] 0.986 | [2] 1 | locus YNL175C, strain NOP13, active compounds read low 1 | locus YNL224C, strain SQS1, active compounds read low 0.999 | [3] 1.01
